# Measurements taken from PubChem BioAssay AID1985 (Southern Research Specialized Biocontainment Screening …, 2009).
# In all, about 2,300 compounds went through this assay and about 1,000 (43%) were called active. The rule behind the calls is not given here. So high a share suggests a set chosen from earlier hits. Some of the results follow. Results with a measured potency or affinity are listed apart.
# Assay: PhoP regulon inhibitor project modified counter assay, GFP fluorescence readout, dose response (AID 1985)
# Conditions: S. Typhi, 4 h; series mostly up to 150 µM
row,SMILES,outcome
1,C[C@]1(OC(=O)/C=C/c2ccccc2)C[C@@H](O)[C@]2(O)C=CO[C@@H](O[C@@H]3O[C@H](CO)[C@@H](O)[C@H](O)[C@H]3O)[C@@H]21,inactive
2,C1=Nc2ccccc2CN1c1ccccc1,inactive
3,COc1ccc(C(C(=O)Nc2ccc(C(C)C)cc2)N(Cc2ccco2)C(=O)CC2NC(=O)NC2=O)cc1 (stereo not given),inactive
4,Cc1ncc([N+](=O)[O-])n1CC(=O)NC1CCCC1,inactive
5,CC(=O)NS(=O)(=O)c1ccc(Nc2ccc([N+](=O)[O-])c3nonc23)cc1,inactive
6,CC1=C([N+](=O)[O-])C(c2ccccc2)C2=C(N1)c1ccccc1C2=O (stereo not given),inactive
7,O=C1CC(=O)CC(c2ccco2)C1,inactive
8,COc1ccccc1C(=O)Nc1nnc(-c2ccc(F)cc2)o1,inactive
9,N#CC1=C2N=C(N)c3ccccc3N2C2=C(C(=O)CCC2)C1c1cccc(Cl)c1 (stereo not given),inactive
10,O=C1c2ccccc2NC(c2cccc([N+](=O)[O-])c2)N1CCc1ccccc1 (stereo not given),inactive
11,CCS(=O)(=O)N1CCN(C(=O)c2ccco2)CC1,inactive
12,COc1cc(S(=O)(=O)N2CCN(C(=O)c3ccco3)CC2)c(OC)cc1C,inactive
13,COc1ccccc1NC(=O)Cn1nc(-c2ccncc2)nc1SCC(=O)NC1CCCC1,inactive
14,O=C(CCNS(=O)(=O)c1cccc2nonc12)N1CCN(c2cccc(Cl)c2)CC1,inactive
15,CC1CC(C)CN(S(=O)(=O)c2cccc3cccnc23)C1 (stereo not given),inactive
16,C=CCN(c1ccccc1)S(=O)(=O)c1cccc2cccnc12,inactive
17,CCN(CC)C(=O)C(=O)c1cn(CC(=O)N2CCc3ccccc3C2)c2ccccc12,inactive
18,CC(=O)Oc1ccc(C(=O)Nc2ccc3c(c2)C(=O)N(CCC(=O)O)C3=O)cc1,inactive
19,Brc1ccc2c(c1)CN1CCCC1=N2,inactive
20,c1ccc(CNc2nc(-c3ccccn3)nc3ccccc23)cc1,inactive
21,Cc1n[nH]c(=O)nc1NCCc1ccccc1,inactive
22,CCOC(=O)COc1cccc2c(=O)n(CC(=O)N3CCCCC3)ccc12,inactive
23,CC(=O)CC1OC(=O)C(Br)=C1NCc1ccccc1 (stereo not given),inactive
24,COC(=O)CNc1n[nH]c(=S)[nH]c1=O,inactive
25,COc1ccc(C(=O)C[n+]2cc(Br)cc3ccccc32)cc1[N+](=O)[O-],inactive

row,SMILES,outcome
1,O=C(C[n+]1cc(Br)cc2ccccc21)c1ccc(F)cc1,inactive
2,CCOCCCNC(=O)CN1CCN(Cc2ccccc2C)C1=O,inactive
3,COC(=O)c1c(-c2cccc(C)c2)csc1N,inactive
4,COC(=O)c1cc2ccsc2n1CC(=O)N(C)c1ccccc1,inactive
5,CC(C)(C)CC(=O)Nc1nnc(SCC(=O)N2CCCCC2)s1,inactive
6,Cc1nc(C)c(-c2ccc(SCc3ccccc3C)nn2)s1,inactive
7,COc1ccc(-c2nnc(SC(C)C(=O)Nc3nccs3)n2Cc2ccccc2)cc1OC (stereo not given),inactive
8,CC1=C(C#N)CCC(=O)N1Cc1c(C)cc(C)cc1C,inactive
9,COc1ccc(Cl)cc1NC(=O)c1cc(-c2ccccc2)on1,inactive
10,CC(Oc1ccc(Br)cc1)c1nc2c3ccccc3nc(=S)n2[nH]1 (stereo not given),inactive
11,COc1ccc(NC(=O)Cn2cnc3c(cnn3C(C)(C)C)c2=O)cc1OC,inactive
12,COc1ccc(-n2nnc3c(SCC(=O)N4CCCc5ccccc54)ncnc32)cc1,inactive
13,Cc1ccn2cc(C(=O)Nc3nnc(C)s3)nc2c1,inactive
14,Cc1cc(C(=O)OCC(=O)Nc2cccc(S(=O)(=O)N3CCOCC3)c2)c(C)o1,inactive
15,C#CCOCCOCCOCCNc1nc(N2CCN(C(=O)C(Cc3cc4ccccc4[nH]3)n3cc(C(N)C(C)CC)nn3)CC2)nc(N2CCN(C(=O)C(Cc3cc4ccccc4[nH]3)n3cc(C(N)C(C)CC)nn3)CC2)n1 (stereo not given),inactive
16,C#CCOCCOCCOCCNc1nc(N2CCN(C(=O)[C@H](CCCCN)n3cc([C@@H](N)CO)nn3)CC2)nc(N2CCN(C(=O)[C@H](Cc3cc4ccccc4[nH]3)n3cc([C@@H](N)Cc4ccc(O)cc4)nn3)CC2)n1,inactive
17,Nc1ccc(C(O)(C(F)(F)F)C(F)(F)F)cc1,inactive
18,C#CCOCCOCCOCCNc1nc(N2CCN(C(=O)C(Cc3ccc(O)cc3)n3cc(C(N)CC(C)C)nn3)CC2)nc(N2CCN(C(=O)C(Cc3cc4ccccc4[nH]3)n3cc(C(N)Cc4ccc(O)cc4)nn3)CC2)n1 (stereo not given),inactive
19,C#CCOCCOCCOCCNc1nc(N2CCN(C(=O)[C@H]([C@@H](C)CC)n3cc([C@@H](N)CO)nn3)CC2)nc(N2CCN(C(=O)[C@H](Cc3cc4ccccc4[nH]3)n3cc([C@@H](N)Cc4ccc(O)cc4)nn3)CC2)n1,inactive
20,C#CCOCCOCCOCCNc1nc(N2CCN(C(=O)[C@H](Cc3ccc(O)cc3)n3cc([C@@H](N)C(C)CC)nn3)CC2)nc(N2CCN(C(=O)[C@H](Cc3cc4ccccc4[nH]3)n3cc([C@@H](N)Cc4ccc(O)cc4)nn3)CC2)n1 (stereo not given in full),inactive
21,O=C(O)c1[nH]c2ccc(Br)cc2c1CCN1C(=O)c2cccc([N+](=O)[O-])c2C1=O,inactive
22,Cc1ccc(CCNC(=O)c2cc(S(=O)(=O)N3CCCCC3)c[nH]2)cc1,inactive
23,CCOC(=O)c1ccc(NC(=O)CSc2nc(N3CCOCC3)nc(N3CCOCC3)n2)cc1,inactive
24,CN1CCN(c2ccc(NC(=O)CSc3ccccc3)cc2F)CC1,inactive
25,Cn1cnnc1SCC(=O)Nc1ccc2nc(SCc3ccccc3)sc2c1,inactive

row,SMILES,outcome
1,CCOc1ccccc1NC(=O)CSc1nc(N)c(C#N)cc1C#N,inactive
2,O=C(Nc1ccc2c(c1)OCCO2)C1CCCN1C(=O)Nc1ccc(F)cc1 (stereo not given),inactive
3,C/C=C/c1ccc(OCc2cc(=O)n3cc(C)ccc3n2)c(OC)c1,inactive
4,CCN(CCCNC(=O)c1cn(CC)c2ccc(S(=O)(=O)N(C)C)cc2c1=O)c1cccc(C)c1,inactive
5,Cc1ccc(CCN2C(=O)CCC2(C)C(=O)NC2CCCC2)cc1 (stereo not given),inactive
6,O=C(NCc1ccccc1)N[C@@H](Cc1c[nH]c2ccccc12)C(=O)O,inactive
7,Cc1c(NC(=O)OCc2ccccc2)c(=O)n(-c2ccccc2)n1C,inactive
8,Cc1c(-n2cc(C(=O)c3ccccc3O)cc(C#N)c2=O)c(=O)n(-c2ccccc2)n1C,inactive
9,COc1ccc(NC(=O)CC2Sc3ncnn3C2=O)cc1 (stereo not given),inactive
10,Cc1ccc(NC(=O)c2sccc2C)cc1[N+](=O)[O-],inactive
11,N=c1sc2c(n1Cc1ccccc1)CCCC2,inactive
12,Cc1cc(NC(=O)/C=C/C(=O)N(c2ccccc2C)C(C(=O)NC2CCCC2)c2ccc(F)cc2)no1 (stereo not given),inactive
13,C[C@@H](NC(=O)[C@@H]1Cc2ccccc2CN1)C(=O)NCC1CCCO1 (stereo not given in full),inactive
14,COc1ccccc1Nc1cc(C(=O)NCc2cccnc2)c2ccccc2n1,inactive
15,COc1c(C(=O)N2CCCC2)ccc2ccccc12,inactive
16,CCOc1ccc(NC(=S)Nc2cc(C)[nH]n2)cc1,inactive
17,CC(C)(C)Nc1c2ccccc2nc2ccccc12,inactive
18,CC1CCN(C(=O)COc2ccc(Nc3ccccc3)cc2)CC1,inactive
19,COc1ccc(Nc2c3c(nc4ccc(C)cc24)CCC3)cc1,inactive
20,CCOC(=O)c1ccc(NC(=O)C2CCC(CNc3c(N4CCOCC4)c(=O)c3=O)CC2)cc1 (stereo not given),inactive
21,CCCCNC(=O)CCC(=O)Nc1ccc2nc(N3CCC(C)CC3)cc(C)c2c1,inactive
22,COc1ccc(N=CC2=C(Nc3ccc(OC)cc3)c3c(C)nn(-c4ccccn4)c3CC2)cc1,inactive
23,CCO[C@H]1OC(C(=O)O)=C[C@@H](c2ccccc2)[C@@H]1CCCO,inactive
24,Clc1ccc2c(c1)C(N1CCNCC1)Cc1ccccc1S2 (stereo not given),inactive
25,O=C(NCc1ccco1)C1CCN(C(=O)c2cc3sccc3n2Cc2ccc(Cl)cc2)CC1,inactive

row,SMILES,outcome
1,Cc1ccc2nc(/C(C#N)=C\c3ccc(N4CCCCC4)c([N+](=O)[O-])c3)[nH]c2c1,inactive
2,C#CCOCCOCCOCCNc1nc(N2CCN(C(=O)CCCCCCCCCCNC(=O)[C@H](CCCCN)n3cc(CCO)nn3)CC2)nc(N2CCN(C(=O)CCCCCCCCCCNC(=O)[C@H](CCCCN)n3cc(CCO)nn3)CC2)n1,inactive
3,CCOC(=O)c1cc(-c2ccncc2)nc2c1c(C)nn2-c1ccccn1,inactive
4,CN(C)/C=N/c1ncc(C(=O)c2ccc(Cl)cc2)s1,inactive
5,Cc1cc(-c2nc3ccccc3o2)c2ccccc2n1,inactive
6,Nc1ccc(N=Nc2ccccc2)c(N)n1,inactive
7,Cc1ccc(C)c(Nc2cc(C)nc3ccccc23)c1,inactive
8,Nc1nc2ccccc2cc1-c1cccs1,inactive
9,Nc1nn2cc(-c3ccccc3)nc2c2ccccc12,inactive
10,CCCN(C(=O)CSc1nc2ccccc2n1CC)C1CCS(=O)(=O)C1 (stereo not given),inactive
11,CCOc1ccc(-c2ccc(SCC(=O)N3CCOCC3)nn2)cc1,inactive
12,CCCCc1cc(=O)oc2cc(C)cc(OCC(=O)NCC3CCC(C(=O)O)CC3)c12 (stereo not given),inactive
13,CC(C)C(NC(=O)c1ccc(Cl)cc1)C(=O)NCC1CCCO1 (stereo not given),inactive
14,Clc1ccc2c(c1)c1cc(Cl)ccc1n2CN1CCOCC1,inactive
15,Cc1ccc(N(CC(=O)Nc2c(C)n(C)n(-c3ccccc3)c2=O)S(C)(=O)=O)cc1C,inactive
16,OCC[C@H]1C[C@H](O)[C@@H](O)[C@@]2(Cc3ccccc3CO2)O1,inactive
17,O=C(NC1(C(F)(F)F)C(=O)Nc2c1c(=O)[nH]c(=O)n2-c1ccccc1)c1ccncc1 (stereo not given),inactive
18,Cc1ccn2cc(-c3ccc4c(c3)NC(=O)CO4)nc2c1,inactive
19,Cc1csc2ncc(C(=O)Nc3ccon3)c(=O)n12,inactive
20,Cc1cccc(NC(=O)C2CCCN2S(=O)(=O)c2ccc3c(c2)n(C)c(=O)c(=O)n3C)c1 (stereo not given),inactive
21,Cc1cccc(NCN2C(=O)c3ccccc3C2=O)c1,inactive
22,Cc1ccc(NNS(=O)(=O)c2ccc(C)cc2)cc1,inactive
23,Cc1cc(C)c(S(=O)(=O)Nc2cccnc2)c(C)c1,inactive
24,CCOc1ccccc1NC(=O)NS(=O)(=O)c1ccc(C)cc1,inactive
25,CC(=O)Nc1ccc(S(=O)(=O)Nc2nc3ccccc3nc2Nc2cccc(S(N)(=O)=O)c2)cc1,inactive
